# Measured values as given in PubChem BioAssay (EPA / NIEHS).
# Results filed as inconclusive are left out. More than one record can exist for a structure, and the calls need not agree. Active and inactive are the calls of the source. Rule for the calls, unless noted: active = hit-call score of the fitted dose curve at least 0.9, where 1 is the maximum; inactive = score below 0.9.
# Experiments:
# [1] = CCTE_Shafer_MEA_dev_bursting_electrodes_number: CCTE's Neural Network Formation Assay for Number of Bursting Electrodes, Shafer Lab (AID 2284043; active = hit-call score of the fitted dose curve at least 0.9, where 1 is the maximum;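 for AC50: potency is for loss of bursting electrodes relative to DMSO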)
# Outline: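 Primary rat cortical neurons plated on 16-electrode MEA wells, exposed from day 0 with compound renewed at DIV 5 and 9. Electrodes bursting ≥1 burst per 2 min counted on days 5, 7, 9 and 12; trapezoidal AUC across days, fitted for loss versus DMSO.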
# [2] = CCTE_Shafer_MEA_dev_per_burst_interspike_interval: CCTE's Neural Network Formation Assay for Burst Interspike Interval, Shafer Lab (AID 2284044);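 note: mean spike spacing inside bursts as AUC over recordings on days 5 7 9 12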
# Outline: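 Primary rat cortical neurons on 48-well MEA plates, exposed from day 0 through day 12, treatment renewed at DIV 5 and 9. Within-burst interspike interval recorded days 5, 7, 9, 12, well-averaged, summarised as AUC; negative fit versus DMSO.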
# [3] = CCTE_Shafer_MEA_dev_burst_duration_mean: CCTE's Neural Network Formation Assay for Mean Burst Duration, Shafer Lab (AID 2284045);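 for AC50: curve fitted for loss meaning shorter burst duration than DMSO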
# Outline: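 Primary rat cortical neurons on 48-well 16-electrode MEA plates, exposed from day 0 with renewal at DIV 5 and 9; spontaneous activity recorded on days 5, 7, 9, 12. Well-mean burst duration across bursting electrodes, collapsed as trapezoidal AUC; DMSO baseline.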
# [4] = CCTE_Shafer_MEA_dev_interburst_interval_mean: CCTE's Neural Network Formation Assay for Mean Interburst Interval, Shafer Lab (AID 2284046);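 note: well-mean interburst interval of bursting electrodes as AUC over four recording days; curve fitted for decrease in interburst interval relative to DMSO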
# Outline: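 Recordings on days 5, 7, 9 and 12 give well-mean interburst interval across actively bursting electrodes, summarized as area under the curve. Cultures: rat cortical neurons, continuous exposure from day 0, compound renewed at feeds; decrease analyzed versus DMSO.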
# [5] = CCTE_Shafer_MEA_dev_inter_network_spike_interval_mean: CCTE's Neural Network Formation Assay for Mean Inter-network Spike Interval, Shafer Lab (AID 2284047)
# Outline: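 Primary rat cortical neurons on 16-electrode MEA wells, exposed from plating day 0 through DIV 12, compound renewed at DIV 5 and 9 media changes. Mean interval between network-spike peaks recorded DIV 5, 7, 9, 12; collapsed as trapezoidal AUC, fitted downward versus DMSO.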
# [6] = CCTE_Shafer_MEA_dev_network_spike_number: CCTE's Neural Network Formation Assay for Number of Network Spikes, Shafer Lab (AID 2284048);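 for AC50: fit as a loss of signal meaning fewer network spikes than DMSO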
# Outline: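 Primary rat cortical neurons on PEI/laminin 48-well MEA plates, dosed from plating day 0 for 12 days, renewed at DIV 5 and 9. Network spike counts recorded DIV 5, 7, 9, 12, collapsed as trapezoidal AUC; DMSO baseline.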
# [7] = CCTE_Shafer_MEA_dev_network_spike_peak: CCTE's Neural Network Formation Assay for Mean Number of Electrodes in Network Spike, Shafer Lab (AID 2284049);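 for AC50: fitted for loss of signal meaning fewer electrodes in network spikes than DMSO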
# Outline: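 Network-spike peak electrode count from recordings on days 5, 7, 9 and 12 was combined as trapezoidal area under the curve. Rat cortical cultures were treated continuously from plating, with compound renewed at each feed (DIV 5, 9); fits versus DMSO.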
# [8] = CCTE_Shafer_MEA_dev_spike_duration_mean: CCTE's Neural Network Formation Assay for Mean Spike Duration, Shafer Lab (AID 2284051);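 note: mean network spike duration pooled as area under curve over DIV 5 to 12 recordings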;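 for AC50: potency for a decrease in mean network spike duration versus DMSO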
# Outline: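 Primary rat cortical neurons on 16-electrode MEA wells (PEI-coated, laminin in plating drop), exposed from plating through DIV 12 with compound renewed at DIV 5 and 9. Mean network-spike duration recorded DIV 5, 7, 9, 12; trapezoidal AUC across days, DMSO baseline.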
# [9] = CCTE_Shafer_MEA_dev_network_spike_duration_std: CCTE's Neural Network Formation Assay for Standard Deviation of Network Spike Duration, Shafer Lab (AID 2284052);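 note: area under curve of spike duration SD across recording days 5 to 12; hits are decreases in network spike duration SD versus DMSO vehicle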
# Outline: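 Primary rat cortical neurons on PEI-coated 16-electrode MEA wells, exposed from plating day 0 through day 12 with compound renewed at DIV 5 and 9. Network spike duration SD recorded on days 5, 7, 9, 12, collapsed as trapezoidal AUC; loss-of-signal fit versus DMSO.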
# [10] = system: DIO2 (gene 1734); assay: CCTE_GLTED_hDIO2: CCTE's human Deiodinase 2 (DIO2) Inhibition Assay, Great Lakes Toxicology and Ecology Division (GLTED) Lab (AID 2284050; active = hit-call score of the fitted dose curve at least 0.9, where 1 is the maximum)
# Outline: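 Cell-free human DIO2 enzyme was incubated with test chemical for 3 h; iodide liberated from substrate was then quantified by the Sandell-Kolthoff reaction (absorbance), run in triplicate. Loss of signal versus DMSO baseline indicated inhibition.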
smiles,measurement,setting,value
CCN(CCO)S(=O)(=O)C(F)(F)C(F)(F)C(F)(F)C(F)(F)C(F)(F)C(F)(F)C(F)(F)C(F)(F)F,outcome,[1],inactive
same,outcome,[2],inactive
same,outcome,[3],inactive
same,outcome,[4],inactive
same,outcome,[5],inactive
same,outcome,[6],inactive
same,outcome,[7],inactive
same,outcome,[8],inactive
same,outcome,[9],inactive
CCN=C1C=CC(=C(c2ccc(N(CC)CC)cc2)c2ccc(N(CC)CC)cc2)c2ccccc21,AC50,[10],42 µM (active)
OCCCCC(F)(F)C(F)(F)C(F)(F)C(F)(F)F,outcome,[1],inactive
same,outcome,[2],inactive
same,outcome,[3],inactive
same,outcome,[4],inactive
same,outcome,[5],inactive
same,outcome,[6],inactive
same,outcome,[7],inactive
same,outcome,[8],inactive
same,outcome,[9],inactive
O=C(O)C(F)(F)C(F)(F)C(F)(F)OC(F)(F)F,outcome,[2],inactive
same,outcome,[3],inactive
same,outcome,[4],inactive
same,outcome,[5],inactive
same,outcome,[6],inactive
same,outcome,[7],inactive
same,outcome,[8],inactive
same,outcome,[9],inactive
O=S(=O)(O)CCC(F)(F)C(F)(F)C(F)(F)C(F)(F)F,outcome,[1],inactive
same,outcome,[2],inactive
same,outcome,[3],inactive
same,outcome,[4],inactive
same,outcome,[5],inactive
same,outcome,[6],inactive
same,outcome,[7],inactive
same,outcome,[8],inactive
same,outcome,[9],inactive
CCCCCCCCCCCCCC[P+](CCCC)(CCCC)CCCC,AC50,[10],17.1 µM (active)
OCC(F)(F)C(F)(F)C(F)(F)C(F)(F)C(F)(F)C(F)(F)C(F)(F)C(F)(F)CO,outcome,[1],inactive
same,outcome,[2],inactive
same,outcome,[3],inactive
same,outcome,[4],inactive
same,outcome,[5],inactive
same,outcome,[6],inactive
same,AC50,[7],22.5 µM (active)
same,AC50,[8],15 µM (active)
same,outcome,[9],inactive
NC(=O)C(F)(F)C(F)(F)C(F)(F)F,outcome,[2],inactive
same,outcome,[3],inactive
same,outcome,[4],inactive
same,outcome,[5],inactive
same,outcome,[6],inactive
same,outcome,[7],inactive
same,outcome,[8],inactive
same,outcome,[9],inactive
CCCCCCCC/C=C\CCCCCCCC(=O)OCC(O)CO (configuration not stated),AC50,[10],38.5 µM (active)
C=CC(=O)OCC(F)(F)C(F)(F)C(F)(F)COC(=O)C=C,AC50,[1],1.52 µM (active)
same,outcome,[2],inactive
same,AC50,[3],3.86 µM (active)
same,AC50,[4],8.65 µM (active)
same,outcome,[5],inactive
same,AC50,[6],1.18 µM (active)
same,AC50,[7],4.61 µM (active)
same,AC50,[10],26.3 µM (active)
same,AC50,[8],5.18 µM (active)
same,outcome,[9],inactive
O=S(=O)(Cl)C(F)(F)C(F)(F)C(F)(F)C(F)(F)C(F)(F)C(F)(F)C(F)(F)C(F)(F)F,AC50,[10],66 µM (active)
O=S(=O)(O)CCC(F)(F)C(F)(F)C(F)(F)C(F)(F)C(F)(F)C(F)(F)C(F)(F)C(F)(F)F,outcome,[2],inactive
same,outcome,[3],inactive
same,outcome,[4],inactive
same,outcome,[5],inactive
same,outcome,[6],inactive
same,outcome,[7],inactive
same,outcome,[8],inactive
same,outcome,[9],inactive
FC(F)(F)C(F)(F)C(F)(F)C(F)(F)C(F)(F)C(F)(F)C(F)(F)CCI,outcome,[1],inactive
same,outcome,[2],inactive
same,outcome,[3],inactive
same,outcome,[4],inactive
same,outcome,[5],inactive
same,outcome,[6],inactive
same,outcome,[7],inactive
same,outcome,[8],inactive
same,outcome,[9],inactive
CO[Si](C)(CCC(F)(F)C(F)(F)C(F)(F)C(F)(F)C(F)(F)C(F)(F)F)OC,outcome,[2],inactive
same,outcome,[3],inactive
same,outcome,[4],inactive
same,outcome,[5],inactive
same,outcome,[6],inactive
same,outcome,[7],inactive
same,outcome,[8],inactive
same,outcome,[9],inactive
CCCCCCCCCCCCC[N+](C)(C)Cc1ccccc1,AC50,[10],22.2 µM (active)
OCC(F)(F)C(F)(F)C(F)(F)C(F)(F)C(F)(F)C(F)(F)CO,outcome,[1],inactive
same,outcome,[2],inactive
same,outcome,[3],inactive
same,outcome,[4],inactive
same,outcome,[5],inactive
same,outcome,[6],inactive
same,outcome,[7],inactive
same,outcome,[8],inactive
same,outcome,[9],inactive
C=CC(=O)OCCC(F)(F)C(F)(F)C(F)(F)C(F)(F)F,outcome,[1],inactive
same,outcome,[2],inactive
same,outcome,[3],inactive
same,outcome,[4],inactive
same,outcome,[5],inactive
same,outcome,[6],inactive
same,AC50,[7],23.5 µM (active)
same,AC50,[10],31.5 µM (active)
same,AC50,[8],22.7 µM (active)
same,outcome,[9],inactive
C=C(C)C(=O)OCC(F)(F)C(F)(F)C(F)(F)C(F)F,AC50,[10],34 µM (active)
CNS(=O)(=O)C(F)(F)C(F)(F)C(F)(F)C(F)(F)C(F)(F)C(F)(F)C(F)(F)C(F)(F)F,outcome,[1],inactive
same,outcome,[2],inactive
same,outcome,[3],inactive
same,outcome,[4],inactive
same,outcome,[5],inactive
same,outcome,[6],inactive
same,outcome,[7],inactive
same,outcome,[8],inactive
same,outcome,[9],inactive
CCCCCCCCn1sc(Cl)c(Cl)c1=O,AC50,[10],26 µM (active)
NC(O)(C(F)(F)F)C(F)(F)F,outcome,[1],inactive
same,outcome,[2],inactive
same,outcome,[3],inactive
same,outcome,[4],inactive
same,outcome,[5],inactive
same,outcome,[6],inactive
same,AC50,[7],0.00434 µM (active)
same,outcome,[7],inactive
same,outcome,[8],inactive
same,outcome,[9],inactive
CCCCCCCC/C=C\CCCCCCCC(=O)N(C)CC(=O)O,AC50,[10],55.6 µM (active)
C=CC(=O)OCC(F)(F)C(F)(F)C(F)(F)C(F)(F)C(F)(F)C(F)(F)C(F)(F)C(F)F,AC50,[10],10.3 µM (active)
CCN=c1cc2oc3cc(NCC)c(C)cc3c(-c3ccccc3C(=O)OCC)c-2cc1C,AC50,[10],154 µM (active)
OC(O)C(F)(F)C(F)(F)F,outcome,[2],inactive
same,outcome,[3],inactive
same,outcome,[4],inactive
same,outcome,[5],inactive
same,outcome,[6],inactive
same,outcome,[7],inactive
same,outcome,[8],inactive
same,outcome,[9],inactive
OCC(F)(F)C(F)(F)C(F)(F)CO,outcome,[1],inactive
same,outcome,[2],inactive
same,AC50,[3],15 µM (active)
same,outcome,[4],inactive
same,outcome,[5],inactive
same,outcome,[6],inactive
same,outcome,[7],inactive
same,outcome,[8],inactive
same,outcome,[9],inactive
NC(=O)C(F)(F)C(F)(F)C(F)(F)C(F)(F)C(N)=O,outcome,[2],inactive
same,outcome,[3],inactive
same,outcome,[4],inactive
same,outcome,[5],inactive
same,outcome,[6],inactive
same,outcome,[7],inactive
same,outcome,[8],inactive
same,outcome,[9],inactive
NC(=O)C(F)(F)C(F)(F)C(F)(F)C(F)F,outcome,[2],inactive
same,outcome,[3],inactive
same,outcome,[4],inactive
same,outcome,[5],inactive
same,outcome,[6],inactive
same,outcome,[7],inactive
same,outcome,[8],inactive
same,outcome,[9],inactive
OCC(O)CC(F)(F)C(F)(F)C(F)(F)C(F)(F)F (configuration not stated),outcome,[1],inactive
same,outcome,[2],inactive
same,outcome,[3],inactive
same,outcome,[4],inactive
same,outcome,[5],inactive
same,outcome,[6],inactive
same,outcome,[7],inactive
same,outcome,[8],inactive
same,outcome,[9],inactive
